Results reported in paper PMC4336329 (PLoS ONE, 2015).
The whole screen tested about 310,000 compounds, of which about 14,000 (4.5%) showed an effect of 50% or more. The effect is printed as a negative number. Only a selection was taken, and strong results are over-represented in it overall.

Biological target: human ether-à-go-go-related gene (hERG) potassium channel (human, UniProt Q12809)
Experiment: primary screen, population patch clamp on CHO cells stably expressing hERG; higher = less effect of the substance
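Note: peak tail current of the secondary pulse compared with the same well before compound.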

human ether-à-go-go-related gene (hERG) potassium channel, sequence (Q12809 whole entry, looked up): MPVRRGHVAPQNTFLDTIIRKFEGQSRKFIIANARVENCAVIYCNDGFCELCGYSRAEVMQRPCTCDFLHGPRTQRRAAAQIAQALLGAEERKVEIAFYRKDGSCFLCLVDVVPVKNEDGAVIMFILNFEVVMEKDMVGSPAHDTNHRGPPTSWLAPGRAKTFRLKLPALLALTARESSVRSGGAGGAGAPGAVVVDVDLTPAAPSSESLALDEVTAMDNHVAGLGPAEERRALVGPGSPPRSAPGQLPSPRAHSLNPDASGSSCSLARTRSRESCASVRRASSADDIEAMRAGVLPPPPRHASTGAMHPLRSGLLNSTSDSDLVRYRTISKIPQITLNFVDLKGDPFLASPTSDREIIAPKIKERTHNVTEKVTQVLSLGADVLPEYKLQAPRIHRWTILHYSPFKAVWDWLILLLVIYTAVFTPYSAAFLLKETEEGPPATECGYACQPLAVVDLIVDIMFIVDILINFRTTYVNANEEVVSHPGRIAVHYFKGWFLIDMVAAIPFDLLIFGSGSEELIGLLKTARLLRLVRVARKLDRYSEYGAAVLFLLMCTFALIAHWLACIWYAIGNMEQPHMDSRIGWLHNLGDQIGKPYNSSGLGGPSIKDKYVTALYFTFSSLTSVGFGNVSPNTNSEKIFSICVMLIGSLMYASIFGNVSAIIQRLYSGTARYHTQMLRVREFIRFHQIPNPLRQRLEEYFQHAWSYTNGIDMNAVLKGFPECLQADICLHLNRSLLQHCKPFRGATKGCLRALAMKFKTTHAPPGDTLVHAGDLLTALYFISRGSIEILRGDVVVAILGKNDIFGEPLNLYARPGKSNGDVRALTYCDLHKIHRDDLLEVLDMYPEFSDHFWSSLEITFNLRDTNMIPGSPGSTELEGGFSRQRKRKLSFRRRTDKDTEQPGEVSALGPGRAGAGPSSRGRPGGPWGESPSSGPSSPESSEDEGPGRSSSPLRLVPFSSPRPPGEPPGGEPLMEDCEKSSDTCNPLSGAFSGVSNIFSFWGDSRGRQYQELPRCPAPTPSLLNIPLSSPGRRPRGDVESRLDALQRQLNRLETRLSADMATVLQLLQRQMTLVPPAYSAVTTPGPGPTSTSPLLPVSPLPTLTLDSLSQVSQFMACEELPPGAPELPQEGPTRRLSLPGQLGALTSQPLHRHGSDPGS

SMILES | hERG current change (%, negative = inhibition) at 10uM
Cc1c(N2C(=O)/C(=C\C3CC=CCC3)SC2=S)c(=O)n(-c2ccccc2)n1C (stereo not shown) | -6.68%
O=C(C1CCCC1)N1CCN=C1SCc1cccc([N+](=O)[O-])c1 | -19.3%
COc1ccc2c(c1)C=C(CN1CCC(CO)(CCc3ccccc3)CC1)CO2 | -77.1%
COc1ccc(-c2noc(N3CCC(C(=O)NCCCN4CC(C)CC(C)C4)CC3)n2)cc1 (stereo not shown) | -18.1%
CN(C)C(=O)CCC(=O)N(C)CC1CCCN(CCc2ccc(F)cc2)C1 (stereo not shown) | -38.1%
Cc1occc1-c1nnc(SCC(=O)c2ccc(Cl)cc2)n1CC1CCCO1 (stereo not shown) | -65.1%
CCCc1cc(=O)oc2cc(C)cc(OCC(=O)Nc3ccccn3)c12 | 13.2%
CCN1CCN(c2nc(-c3ccccc3Cl)nc3ccccc23)CC1.Cl | -69.9%
CC(C)C(NC(=O)C1CCCCC1)C(=O)Nc1ccncc1 (stereo not shown) | 9.18%
CCOC(=O)c1sc2ncnc(N3CCN(C(=O)OCC)CC3)c2c1C | -53.4%
CC1CCN(Cc2nc(-c3ccc(Cl)cc3)no2)CC1 | 8.57%
CCN1CCCC1CNC(=O)c1cc2cc(OC)c(OC)cc2[nH]1 (stereo not shown) | 16.6%
OC(COc1cc(Cl)c(Cl)cc1Cl)CN1CCN(c2ncccn2)CC1 (stereo not shown) | -11.3%
CCCNS(=O)(=O)c1ccc(CCC(=O)N2CCN(c3ccc(F)cc3)CC2)cc1 | -43.7%
COc1ccc(NC2CCCN(C(=O)CCc3scnc3C)C2)cc1 (stereo not shown) | 12.2%
CCCCCc1nc2c(c(=O)c3ccccc3n2C)c(=O)n1C1CCCCCC1 | 1.32%
CC(=O)C1=C(C)Nc2ncnn2C1c1ccc(Cl)cc1Cl (stereo not shown) | 2.23%
CCOC(=O)C1(Cc2cccc(OC)c2)CCN(Cc2cccc(OCC)c2O)CC1 | -56.8%
Cc1ccc(C(=O)Nc2nnc(S(=O)(=O)N3CCN(c4ccc(F)cc4)CC3)s2)cc1 | 2.59%
COc1ccc(C(=O)NCCc2ccc(C)cc2)cc1OC1CCN(C(C)=O)CC1 | -4.05%
CCC(C)(C)C1CCC(NC(=O)N2CCN(c3ccccc3O)CC2)CC1 (stereo not shown) | -6.84%
CC(C)c1ccc2oc(=O)cc(CN3CCN(c4ccc(F)cc4)CC3)c2c1 | -2.26%
CC(C)CN(C(=O)COC(=O)C1CC1)c1c(N)n(Cc2ccccc2)c(=O)[nH]c1=O | 13%
CCC1CCCCN1CCCNC(=O)c1cc2c(=O)oc3ccc(C)cc3c2s1 (stereo not shown) | -69.5%
CN1/C(=C\C=N\O)C(C)(C)c2ccccc21 | 17.1%

SMILES | hERG current change (%, negative = inhibition) at 10uM
COc1cc(CC(=O)N(C)CC(=O)Nc2cc(C)ccc2C)cc(OC)c1OC | 11%
COc1ccc(-n2cnc3cc(C(=O)NCCN4CCOCC4)ccc32)cc1 | -23.8%
COc1ncnc(-c2ccccc2)c1-c1ccccc1 | 1.86%
Cc1ccc(N2C(=O)C(CC(=O)Nc3cccc(F)c3)N(C3CC3)C2=O)cc1 (stereo not shown) | -7.13%
CC(C)(C)c1ccc(S(=O)(=O)N2CCC(c3nc4ccc(Cl)cc4[nH]3)CC2)cc1 | -3.97%
O=C1CC(c2ccco2)CC(O)=C1C=NCCO (stereo not shown) | 7.61%
CCOC(=O)C1CCN(C(=O)c2ccc(OC3CCN(C(=O)CCOC)CC3)cc2)CC1 | 8.91%
O=C(/C=C/c1ccc(F)cc1)NCCCn1ccnc1 | -31.9%
CC1(c2ccc3c(c2)OCCCO3)NC(=O)N(CC(=O)NCCc2ccccc2)C1=O (stereo not shown) | -7.38%
O=C(NCC1CCCO1)c1ccccc1NS(=O)(=O)c1cccs1 (stereo not shown) | -5.56%
O=[N+]([O-])c1ccc(-n2cnc3ccccc32)c([N+](=O)[O-])c1 | -57.8%
CC[n+]1c(/C=C2\C=C(C)CC(C)(C)C2)sc2ccccc21.[I-] | -39.7%
O=C(CSc1nnc(-c2ccncc2)n1Cc1ccco1)Nc1nccs1 | -27%
COc1ccc(CCN(C)Cc2cccc3ccccc23)cc1OC | -73.8%
COc1ccc(C2CC(=O)C(C=NCCN3CCN(C(C)=O)CC3)=C(O)C2)cc1 (stereo not shown) | -1.68%
CCOC(=O)C1CCCN(CCC(=O)Nc2cc(C)cc(C)c2)C1 (stereo not shown) | -58.4%
CC1CCN(c2nc(NCc3ccco3)nc(N)c2[N+](=O)[O-])CC1 | -11.9%
Cc1cccc2nc(Cn3c(=O)n(CCCC(=O)NCc4ccco4)c(=O)c4ccccc43)cc(=O)n12 | -23%
CCCCCCn1c(CN2CCCCC2C)nc2c1c(=O)n(C)c(=O)n2C (stereo not shown) | -60.5%
Cl.N=c1sccn1CC(=O)Nc1cc(Cl)ccc1[N+](=O)[O-] | 2.64%
CCC(=O)OC1(C)C(=O)C2=COC(c3ccc(OC)cc3)=CC2=C(Br)C1=O (stereo not shown) | 1.2%
Cc1onc(-c2ccccc2)c1CNC(=O)C1COc2ccccc2O1 (stereo not shown) | -23%
COc1ccccc1NC(=O)c1sc2nc(N3CCOCC3)c3c(c2c1N)CCCC3 | 15.2%
Br.O=C(CN1C2=NCCN2c2ccccc21)c1cccs1 | -31.3%
CCOC(=O)c1cccc(NC(=O)C2CCCO2)c1 (stereo not shown) | 4.7%

SMILES | hERG current change (%, negative = inhibition) at 10uM
C[C@@H](C(=O)NCc1ccc(S(C)(=O)=O)cc1)[C@@H]1C[C@@]1(C)[C@@H](NC(=O)OCc1ccccc1)c1ccccc1 | -75.1%
COc1cc2[nH]c3ccccc3c2cc1C | 2.45%
CCc1nnc(NC(=O)C2CCN(C(=O)c3ccco3)CC2)s1 | -0.31%
COc1ccccc1C1C(C#N)=C(N)Oc2cc(C)n(Cc3ccccn3)c(=O)c21 (stereo not shown) | -2.81%
c1ccc(CC(Nc2ccccn2)c2ccccc2)cc1 (stereo not shown) | -52.8%
Cc1cc(C)n(Cc2ccc(C(=O)Nc3ccc(Br)cc3C)o2)n1 | -19.4%
Cc1ccc(NC(=O)CCN2CCN(C)CC2)cc1.Cl | 10.6%
CCN(Cc1ccc(OC)c(F)c1)C(=O)c1cc2ccccc2o1 | -24.7%
Cc1ccc(Sc2ccc(NC(=O)CCl)cc2)c(C)c1 | 12.5%
O=[N+]([O-])c1ccc(NCCNS(=O)(=O)c2ccccc2)cc1 | -38.9%
N#Cc1ccc(CN2CCN(C(=O)c3ccc(S(=O)(=O)NCc4ccco4)cc3)CC2)cc1 | -59.8%
COc1ccc(NC(=O)[C@H](Cc2c[nH]c3ccccc23)NC(=O)[C@@H]2Cc3ccccc3CN2)cc1 | -36.8%
CCn1c(SCc2ccc(C(=O)Nc3nccs3)cc2)nnc1-c1ccc(N)cc1 | -22.2%
Cc1cc(C(=O)NCCN2C(=O)S/C(=C\c3cccs3)C2=O)ccc1[N+](=O)[O-] | -1.91%
CCOC(=O)C1CCN(S(=O)(=O)c2ccc(C)cc2)CC1 | 3.36%
O=C(O)C(=O)O.O=S(=O)(c1ccc(Cl)cc1)N1CCN(Cc2ccncc2)CC1 | -51.5%
COCc1ccc(C(=O)N2CCCC(N3CCN(c4ccccc4C)CC3)C2)s1 (stereo not shown) | -34.7%
O=C(COc1ccc([N+](=O)[O-])cc1)N1CCN(c2nnc(-c3ccccc3)c3ccccc23)CC1 | -66.5%
Cc1ccc(S(=O)(=O)N(C)C)cc1NC(=O)COC(=O)C1CC1 | 16.2%
Cc1oc(-c2cccs2)nc1CN1CCN(CCC(C)C)C(CCO)C1 (stereo not shown) | -27.6%
CCCCCn1c(=N)n(CC(O)COc2ccccc2OC)c2ccccc21 (stereo not shown) | -75.9%
O=C(N/N=C/c1cn[nH]c1-c1ccc(Cl)cc1)c1ccc([N+](=O)[O-])cc1 | -51.5%
CCOc1ccc(-c2cnc3ccccc3n2)cc1 | 14.3%
CN(C)S(=O)(=O)c1cc(NC(=O)Cn2ccsc2=N)ccc1Cl.Cl | -56.3%
COc1ccc(CCNC(C)CCc2ccc(OC)cc2)cc1 (stereo not shown) | -13%

SMILES | hERG current change (%, negative = inhibition) at 10uM
Oc1c(Cl)cc(Cl)cc1C=Nc1ccc2c(c1)OCCO2 | 21.2%
N#CC1=C(N)Oc2cc(N)ccc2C1c1ccc(F)cc1F (stereo not shown) | -22.9%
O=C(NCc1ccc2c(c1)OCO2)c1ccc(CSCc2cccc(Cl)c2)o1 | -11.1%
CCn1c2ccc(C)cc2c2nnc(SCCN3CCOCC3)nc21 | -13.8%
Cc1ccc2nc(NCc3ccc(F)cc3)c3nncn3c2c1 | 2.23%
CCn1c(COc2ccccc2C)nnc1SCC(=O)O | 16.3%
O=C(c1ccccc1)c1ccc(OCC(O)CN2CCN(Cc3ccccc3)CC2)cc1 (stereo not shown) | -73.4%
COc1cc(/C=C/c2nc(N)nc(-c3ccccc3O)n2)cc(OC)c1OC | -3.86%
C/C(=N\NC(=O)c1ccc(NS(=O)(=O)c2cccs2)cc1)c1ccc(O)cc1O | -0.956%
COc1ccc(N(CC(=O)Nc2cccnc2)S(=O)(=O)c2ccc(C)cc2)cc1Cl | -16.9%
Cc1onc(-c2ccccc2)c1C(=O)NCc1ccc(Cl)cc1 | 13.8%
COc1cccc(NC(=O)Nc2ccccc2C(N)=O)c1 | 1.99%
CCn1c(CSCc2ccc(F)cc2)nnc1SCC(=O)N1CCN(c2ccccc2)CC1 | -58.6%
O=C(c1cc(-c2ccccc2)n[nH]1)N1CCc2c([nH]c3ccccc23)C1c1ccccn1 (stereo not shown) | 14.5%
COc1cc(/C=N/NC(=O)CNC(=O)c2ccc3c(c2)OCCO3)ccc1O | 1.98%
O=C(Nc1ccc(Cl)c(Cl)c1)c1cccnc1 | -2.86%
Cc1ccc(N(CC(=O)NC2CCCCC2)S(=O)(=O)c2cccs2)cc1 | 5.9%
CC(C)CCC(CCNCc1ccccn1)c1ccc(Cl)cc1 (stereo not shown) | -80.4%
CCC(=O)N1CCc2cc(S(=O)(=O)CCC(=O)N3CCN(c4ccc(F)cc4)CC3)ccc21 | -2.82%
CN(C(=O)COC(=O)c1cn(C)c2ccccc12)C1CCCCC1 | 6.55%
S=c1[nH]nc(-c2ccc3ccccc3n2)o1 | 17.2%
COc1ccc(-c2cc(NCc3ccccn3)n3ncnc3n2)cc1 | -23.5%
CCCC(c1nnnn1Cc1ccc(F)cc1)N1CCN(C)CC1 (stereo not shown) | -2.88%
O=C(Nc1ccc(Cl)cc1)OC1CN2CCC1CC2 (stereo not shown) | -40.6%
COc1ccc(-c2cc(-c3ccc(O)cc3)nc(N)c2C#N)cc1 | 3.91%
